Hits are enriched below; roughly 2.5% of the tested compounds scored in any of these assays.
Efflux pump inh: inhibitors of Candida efflux pumps in yeast, primary screen, S. cerevisiae, Nile Red, multiplex; 330,000 compounds, 0.44% hits; S. cerevisiae Candida pump triplex; inhibition, % at 10 µM;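 active = plate passing quality check with inhibition over a set limit, or well fluorescence over plate mean plus 4 SD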;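 note: Nile Red retained in pooled yeast measured as flow cytometry median fluorescence; higher means more Nile Red kept so more efflux inhibition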
ATG4B inhibitor: ATG4B protease inhibitors, primary screen, biochemical, fluorescence, uHTS; Cysteine protease ATG4B (Homo sapiens), Q9Y4P1; ATG4B cleavage of LC3-PLA2, NBD-HPC fluorescence, 1 h; inhibition, % at 8.33 µM; 340,000 compounds, 0.51% hits; in the data active = inhibition above about 40%
Target sequence (Q9Y4P1 whole entry, looked up): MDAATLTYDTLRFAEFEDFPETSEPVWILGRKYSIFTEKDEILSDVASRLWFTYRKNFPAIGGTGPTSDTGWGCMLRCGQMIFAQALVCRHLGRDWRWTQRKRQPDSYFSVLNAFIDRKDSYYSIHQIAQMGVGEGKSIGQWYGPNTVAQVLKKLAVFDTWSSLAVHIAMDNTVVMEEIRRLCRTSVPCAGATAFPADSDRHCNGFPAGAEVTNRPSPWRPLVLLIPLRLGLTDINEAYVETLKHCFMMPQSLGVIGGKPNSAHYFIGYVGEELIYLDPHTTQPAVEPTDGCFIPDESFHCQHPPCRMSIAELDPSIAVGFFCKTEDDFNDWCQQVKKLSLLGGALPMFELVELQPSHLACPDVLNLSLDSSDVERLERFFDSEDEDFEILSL
V-ATPase pH: regulators of yeast V-ATPase proton pumping, primary screen, pHLuorin cytosolic pH fluorescence | AID 504577, 2011 | S. cerevisiae | response, % at 10 µM | 350,000 compounds, 0.37% hits; in the data active = response mostly above about 7.3%, no sharp cut-off; inactive = mostly below about 5.4%; note: actives read high
AI-2 QS modul: Vibrio harveyi AI-2 quorum sensing modulators, primary screen, JMH597 strain, luminescence/OD600 ratio | 300,000 compounds, 0.4% hits | AID 2094, 2009 | activity change, % at 7.5 µM | Vibrio harveyi JMH597 AI-2 luminescence/OD600 ratio, 9 h; active compounds read low; strain lacks LuxN and CqsS sensors; 0 = neutral-control median; in the data active = activity change below about -75%, passing the limit was not always enough;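 note: luminescence divided by OD600 gain over 9 h not by final OD600 alone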
Mot1-301 SUMO: yeast Mot1-301 growth rescue at high temperature, primary screen, SUMOylation pathway inhibitor project, S. cerevisiae, ATP luminescence, 38.5C. S. cerevisiae Mot1-301 growth rescue; percent above DMSO median, 100 means doubled. growth rescue, % at 18.8 µM. 320,000 compounds, 1% hits. AID 2716, 2010;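 active = every valid replicate shows activation above 250% relative to neutral control wells; inactive = the rest, any valid replicate at or below 250%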
Mot1 SUMO dose: growth restoration of Mot1-301 yeast on galactose, dose response, SUMO pathway inhibitor project, whole organism, S. cerevisiae, ATP luminescence, cherry-picked samples; shares compounds with Mot1-301 SUMO; S. cerevisiae Mot1-301 galactose growth, 24 h; -100 = growth of slx-deleted rescue strain; 2,300 tested, under 10 active; growth activity, percent, % at 42 µM;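 active = Signal drops as the depositor expects, and the fitted half-maximal dose is no more than ten times the top valid tested dose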;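 note: more negative values mean stronger growth rescue toward the control strain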
Of the large screens only hits and unclear results are named; the others gave an inactive call (follow-up assays come after a bar, where shown); ! = not active in a repeat.

Nc1cc(S(=O)(=O)C(F)(F)F)ccc1C(=O)O	none
CN(C(=O)CSc1nncc2ccccc12)c1ccccc1	none (no result: V-ATPase pH, AI-2 QS modul)
COC(=O)C1=C(C)NC(C)=C([N+](=O)[O-])C1c1ccccc1C(F)(F)F (stereo not given)	Mot1-301 SUMO 496.7! | Mot1 SUMO dose inactive
Cc1cc(C)cc(C(=O)NC(CC(N)=O)c2ccc(NCCN3CCCC3)c([N+](=O)[O-])c2)c1 (stereo not given)	none
O=c1c(Cl)c(O)ccn1C1OC(CO)C(O)C1O (stereo not given)	none (no result: Efflux pump inh, AI-2 QS modul, Mot1-301 SUMO)
CCN(CC(=O)N1CCOCC1)S(=O)(=O)c1ccc(F)cc1	none
CCOC(=O)c1sc(N/N=C/c2ccc(N(C)C)cc2)nc1C	Mot1-301 SUMO active | Mot1 SUMO dose inactive
c1ccc(Nc2ccccc2Nc2ccccn2)nc1	none
Cc1ccc(NC(=O)CN2CCN(CCN=CC3=C(O)CC(C)(C)CC3=O)CC2)cc1	Mot1-301 SUMO 985 | Mot1 SUMO dose inactive
S=C(NCCN1CCCCC1)Nc1ccccc1	none
CC(=O)NC(CC(C)C)C(=O)NC(CO)C(=O)NC(CCC(=O)O)C(=O)NC(C)C(=O)NC(CC(C)C)C(N)=O (stereo not given)	Mot1-301 SUMO 782.3 | Mot1 SUMO dose inactive
CCOC(=O)Cn1c(=O)oc2cc(S(=O)(=O)NC(C)(C)CC)ccc21	Mot1-301 SUMO 642.7 | Mot1 SUMO dose inactive
Cc1ccc(-n2nnnc2SCC#N)cc1	Mot1-301 SUMO 716 | Mot1 SUMO dose inactive
Cc1cc(C(F)(F)F)c(C#N)c(=O)[nH]1	Mot1-301 SUMO active (no result: AI-2 QS modul) | Mot1 SUMO dose inactive
CC(=O)OCCN(CCCn1c(-c2ccncc2)nc2ccccc21)c1nc(CN2CCCCC2)cs1	none
CCn1nccc1C(=O)Nc1nccs1	Mot1-301 SUMO 705.8 (no result: AI-2 QS modul) | Mot1 SUMO dose inactive
CC1(OC(=O)C2CCCC2)C(=O)C=C2C=C(c3ccsc3)OC=C2C1=O (stereo not given)	Mot1-301 SUMO 505.8 | Mot1 SUMO dose inactive
COc1ccc(C(=O)O)cc1S(=O)(=O)NCCN(C)C	Mot1-301 SUMO 824 | Mot1 SUMO dose inactive
CC/C(=N\NC(=O)c1nnn(-c2nonc2N)c1-c1cccs1)c1ccccc1	Mot1-301 SUMO 370.6 | Mot1 SUMO dose inactive
O=[N+]([O-])c1cc(N=Nc2ccc3ccccc3c2)ccc1O	none
Nc1ccc(C(=O)NC23CC4CC(CC(C4)C2)C3)cc1	none
O=[N+]([O-])c1cncc([N+](=O)[O-])c1Nc1ccccc1Cl	Mot1-301 SUMO 813.4 | Mot1 SUMO dose inactive
COc1ccc2c(c1)OC[C@H]1[C@H]2N2C(=O)c3cc(F)ccc3NC(=O)[C@@]2(C)[C@H]1c1ccccc1	Mot1-301 SUMO active (no result: AI-2 QS modul) | Mot1 SUMO dose inactive
Cc1ccc(S(=O)(=O)N2CCN(C(C)CC(=O)O)CC2)cc1 (stereo not given)	none (no result: Mot1-301 SUMO)
CCOc1ccc(Cl)cc1S(=O)(=O)N1CCC(C(=O)NCc2cccnc2)CC1	Mot1-301 SUMO 366 | Mot1 SUMO dose inactive
COc1ccc(/C=C/C(=O)OCC(=O)Nc2ccc(Cl)c(S(=O)(=O)N(C)C)c2)cc1OC	none
COc1cc(CN2CC(=O)N(c3ccc(C)cc3)C2=S)cc(OC)c1OC	none
Cc1cc(NC(=O)CSc2ncn(-c3ccccc3)n2)no1	Mot1-301 SUMO 924.8 | Mot1 SUMO dose inactive
COc1ccc(NS(=O)(=O)c2ccc(NC(=O)C3CCCO3)cc2)cc1 (stereo not given)	none
Cc1noc(C)c1Cc1c(Cl)cccc1Cl	none
Cc1ccc2occ(/C=N/NC(=O)c3ccccc3Br)c(=O)c2c1	none
O=C(c1ccco1)N1CCN(C(=O)C2Cc3ccccc3CN2S(=O)(=O)c2ccc(F)cc2)CC1 (stereo not given)	Mot1-301 SUMO 901 | Mot1 SUMO dose inactive
Cc1ccc(NS(=O)(=O)c2c(C)[nH]c(C)c2C(=O)N2CCCCC2)c(Cl)c1	Mot1-301 SUMO 476.6 | Mot1 SUMO dose inactive
O=C(Cc1cccs1)Nc1cccc(-c2nnc(-c3ccco3)o2)c1	Mot1-301 SUMO 522.2 | Mot1 SUMO dose inactive
COc1ccc2c(c1)[C@H]1[C@H](CO2)[C@H](c2ccccc2)[C@]2(C)C(=O)Nc3cc(C)ccc3C(=O)N12	Mot1-301 SUMO 462.6 (no result: AI-2 QS modul) | Mot1 SUMO dose inactive
CCc1cccc(C)c1NC(=O)CSc1nnc(-c2cc3cc(Br)ccc3o2)n1CC	Mot1-301 SUMO active | Mot1 SUMO dose inactive
O=C(c1cc2ccccc2o1)N1CCCC1	Mot1-301 SUMO active | Mot1 SUMO dose inactive
N#CCSc1nc2c(c(C3CC=CCC3)c1C#N)CCC2 (stereo not given)	Mot1-301 SUMO active | Mot1 SUMO dose inactive
CC(=O)N1CCCC1(C(=O)O)c1ccccc1 (stereo not given)	none
O=C(OCC(=O)N1CCN(Cc2ccccc2)CC1)c1ccc(Cl)cc1	Mot1-301 SUMO 449.6 | Mot1 SUMO dose inactive
Cc1ccc(C(=O)N(c2c(C)n(C)n(-c3ccccc3)c2=O)C(C)C)cc1	none
N#C/C(=C\c1coc2ccccc2c1=O)C(N)=S	none (no result: Mot1-301 SUMO)
Cc1cccc(NS(=O)(=O)c2ccc(-n3cccn3)cc2)c1C	none
CCN(CC)c1ccc(N=Cc2ccc([N+](=O)[O-])o2)cc1	none
Cc1ccc2nc3c(cc(C(=O)NCCN4CCOCC4)c(=N)n3CCCN3CCOCC3)c(=O)n2c1	Mot1-301 SUMO 674 | Mot1 SUMO dose inactive
Cc1nnsc1C(=O)NNC(=O)c1cccc2ccccc12	none
CN(C)CC/C=C1/c2cc(F)ccc2Sc2ccc(Cl)cc21	Mot1-301 SUMO 738.2 | Mot1 SUMO dose inactive
N#CCC(=O)N/N=C/c1ccc(OCc2ccccc2)cc1	none
CN(CC(=O)Nc1ccccc1Cl)C(=O)COC(=O)c1ccc([N+](=O)[O-])s1	none (no result: AI-2 QS modul)
Cc1ccc2c(c1)[C@H]1[C@H](CO2)[C@H](c2ccccc2)[C@]2(C)C(=O)Nc3ccc(F)cc3C(=O)N12	none (no result: Efflux pump inh, AI-2 QS modul, Mot1-301 SUMO)
c1ccc(CNC2=NCCCCC2)cc1	none
Cc1ccc2nc(/C(C#N)=C\c3cc(O)ccc3[N+](=O)[O-])[nH]c2c1	Mot1-301 SUMO 503 | Mot1 SUMO dose inactive
O=C1CN(C(=O)COC(=O)CCNS(=O)(=O)c2ccc(Cl)cc2)c2ccccc2N1	Mot1-301 SUMO 364.8 | Mot1 SUMO dose inactive
C/C(N)=C(/C#N)C(=O)CSc1nnc(-c2ccccc2)n1C	Mot1-301 SUMO 538.8 | Mot1 SUMO dose inactive
CCC1CCCCN1CCCNC(=O)C1CCC(CNS(=O)(=O)c2c(C)cc(C)cc2C)CC1 (stereo not given)	Mot1-301 SUMO 509.1 | Mot1 SUMO dose inactive
CCCCSc1nsc(NC(C)=O)n1	none
O=C(Nc1nnc(C2CC2)s1)C1Cc2ccccc2CN1S(=O)(=O)c1ccccc1F (stereo not given)	none

Bioassay records from PubChem.
